Among the test systems are DU-145 prostate; K-562 leukemia; MALME-3M melanoma; MDA-MB-231 breast; RXF 393 renal; SF-268 CNS; SF-295 CNS; SF-539 CNS; UACC-257 melanoma; M14 melanoma; HCT-15 colon; HT29 colon; SNB-75 CNS; SNB-19 CNS; U251 CNS; PC-3 prostate; SK-MEL-5 melanoma; UACC-62 melanoma; LOX IMVI melanoma; SK-MEL-28 melanoma.
Holding throughout (experiment): NCI-60 one-dose screen, 48 h (100 = growth as untreated, 0 = no growth, -100 = all killed)
Holding throughout (conditions): 10 µM unless noted

The structures appear in SMILES notation. Compounds without any hit were thinned out: in the full panel of roughly 83,000, 20% have a hit.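 Interpretation: 100, growth as untreated; towards 0, rising growth inhibition; 0, no net growth; 0 to -100, cell death. Compounds scoring below 10 were considered active.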 A number with no mark means an inactive call. The source made the active and inactive calls.

In the case of `c1ccc(CNc2c3ccccc3nc3ccccc23)cc1`, the growth in the experiment on DU-145 prostate is 48.6%; in the experiment on K-562 leukemia it was 12.3%; with MALME-3M melanoma, 37.4%; with MDA-MB-231 breast it was 57.9%; with RXF 393 renal it was 41.9%; in the experiment on SF-268 CNS, 62.6%. Also, the growth in the experiment on SF-295 CNS was 37.6%; in the experiment with SF-539 CNS, 24%; in the experiment on UACC-257 melanoma, 52.7%; in the experiment with M14 melanoma it was 32.3%; with HCT-15 colon, 24.6%; in the experiment with HT29 colon, 19%. Moreover, the growth in the experiment on SNB-75 CNS was 64.4%; in the experiment on SNB-19 CNS, 39.4%; in the experiment on U251 CNS, 38.5%; in the experiment on PC-3 prostate, 37.2%; in the experiment with SK-MEL-5 melanoma it was 63.1%; in the experiment on UACC-62 melanoma, 61%. Moreover, the growth with LOX IMVI melanoma is 19.8%; with SK-MEL-28 melanoma it was 85.5%.
On to `COc1ccc(/C=N/NC(=O)CCN2c3ccccc3Sc3ccccc32)cc1`, for which the growth in the experiment on DU-145 prostate is 102%; in the experiment on K-562 leukemia, 24%; in the experiment with MALME-3M melanoma, 71.7%; with MDA-MB-231 breast, 76.6%; in the experiment with RXF 393 renal, 66.6%; with SF-268 CNS it was 96.7%. Besides, the growth in the experiment with SF-295 CNS is 68.8%; in the experiment with SF-539 CNS, 85.2%; in the experiment with UACC-257 melanoma, 99.8%; with M14 melanoma it was 65.4%; in the experiment with HCT-15 colon, 43.9%; with HT29 colon, 57%. Further, the growth is 80.1% in the experiment with SNB-75 CNS; 75.4% with SNB-19 CNS; 91.5% in the experiment with U251 CNS; 61.4% with PC-3 prostate; 70.4% with SK-MEL-5 melanoma; 63% in the experiment with UACC-62 melanoma. The results for the growth with LOX IMVI melanoma and with SK-MEL-28 melanoma were 60.9% and 80.9%, respectively.
For the compound `COCCn1cc(-c2nc(-c3cc4cccnc4n3CCOC)cs2)c2cc(OC)ccc21`, the growth was 72.4% in the experiment on DU-145 prostate; 0.391% (active) with K-562 leukemia; 119% with MALME-3M melanoma; 23.7% in the experiment on MDA-MB-231 breast; 66.3% in the experiment on RXF 393 renal; 74.2% in the experiment on SF-268 CNS. Besides, the growth was 74.2% in the experiment on SF-295 CNS; 62.6% in the experiment on SF-539 CNS; 94.7% in the experiment with UACC-257 melanoma; 69.4% with M14 melanoma; 17% in the experiment with HCT-15 colon; 21.9% in the experiment with HT29 colon. Besides, the growth with SNB-75 CNS is 62.6%; with SNB-19 CNS, 91.1%; in the experiment with U251 CNS, 69.8%; in the experiment on PC-3 prostate, 29.3%; in the experiment with SK-MEL-5 melanoma, 36.7%; in the experiment on UACC-62 melanoma, 80.7%. The growth with LOX IMVI melanoma was 15.4%; in the experiment with SK-MEL-28 melanoma it was 87.2%.
As to `COc1ccc(OC)c(C(=O)/C=C/c2cc3c(c(OC)c2OC)OCO3)c1`, the growth was 41.7% in the experiment on DU-145 prostate; 29.7% with K-562 leukemia; 80.9% with MALME-3M melanoma; 83.2% in the experiment on MDA-MB-231 breast; 63.9% in the experiment on RXF 393 renal; 63.2% with SF-268 CNS. The growth is 84.1% in the experiment on SF-295 CNS; 87.6% in the experiment with SF-539 CNS; 72.5% in the experiment with UACC-257 melanoma; 78.6% in the experiment with M14 melanoma; 47.3% with HCT-15 colon; 60.3% with HT29 colon. For the same compound, the growth is 52% in the experiment with SNB-75 CNS; 71.5% in the experiment on SNB-19 CNS; 50.4% with U251 CNS; 61.8% in the experiment on PC-3 prostate; 68.4% with SK-MEL-5 melanoma; 55.4% in the experiment on UACC-62 melanoma. Moreover, the growth in the experiment on LOX IMVI melanoma is 47.8%; in the experiment with SK-MEL-28 melanoma, 89.7%.
As to `O=S(=O)(Nc1ccc(Cl)cc1)c1ccc(-c2cnc(C3CC3)o2)cc1`, the growth in the experiment on DU-145 prostate was 12.6%; with K-562 leukemia, 9.33% (active); with MALME-3M melanoma it was 46.3%; in the experiment on MDA-MB-231 breast it was 26.9%; with RXF 393 renal, -10.1% (active); in the experiment with SF-268 CNS, 43.5%. The growth is 33.6% with SF-295 CNS; -14.6% (active) in the experiment with SF-539 CNS; 56.1% with UACC-257 melanoma; 22% in the experiment on M14 melanoma; 27.9% in the experiment with HCT-15 colon; 15.4% in the experiment on HT29 colon. The growth in the experiment with SNB-75 CNS is -11.9% (active); with SNB-19 CNS it was 30%; with U251 CNS it was 24.4%; in the experiment with PC-3 prostate, 24.2%; in the experiment on SK-MEL-5 melanoma, 15.2%; in the experiment on UACC-62 melanoma, 17.3%. For the same compound, the values for the growth in the experiment with LOX IMVI melanoma and in the experiment on SK-MEL-28 melanoma were 50.5% and 61.4%, respectively.
As to `Cc1ccc(-c2nc3nc(-c4ccccc4)nc(N4CCNCC4)c3o2)cc1`, the growth is -86.8% (active) in the experiment on DU-145 prostate; -71% (active) in the experiment on K-562 leukemia; -80.4% (active) in the experiment with MALME-3M melanoma; -79.3% (active) in the experiment with MDA-MB-231 breast; -81.2% (active) in the experiment with RXF 393 renal; -67.2% (active) with SF-268 CNS. Besides, the growth in the experiment with SF-295 CNS was -83.2% (active); with SF-539 CNS, -93.4% (active); in the experiment on UACC-257 melanoma, -89.2% (active); with M14 melanoma, -84.7% (active); with HCT-15 colon it was -77% (active); with HT29 colon it was -74.4% (active). Further, the growth with SNB-75 CNS is -90.7% (active); with SNB-19 CNS, -80.6% (active); with U251 CNS, -90.2% (active); in the experiment on PC-3 prostate, -81.6% (active); in the experiment on SK-MEL-5 melanoma, -95.8% (active); in the experiment on UACC-62 melanoma it was -87.8% (active). Moreover, the growth was -78.6% (active) with LOX IMVI melanoma and -90.1% (active) in the experiment on SK-MEL-28 melanoma.
As for `Cc1cccnc1NC(=S)Nc1ncccc1C`, the growth is 113% in the experiment on DU-145 prostate; 65.3% with K-562 leukemia; 113% in the experiment with MALME-3M melanoma; 112% in the experiment with MDA-MB-231 breast; 92.3% in the experiment on RXF 393 renal; 108% with SF-268 CNS. Further, the growth was 81.2% in the experiment on SF-295 CNS; 107% in the experiment on SF-539 CNS; 116% in the experiment with UACC-257 melanoma; 102% with M14 melanoma; 104% in the experiment with HCT-15 colon; 103% in the experiment on HT29 colon. The growth was 96.2% with SNB-75 CNS; 104% in the experiment with SNB-19 CNS; 99.7% with U251 CNS; 99.9% in the experiment with PC-3 prostate; 101% in the experiment with SK-MEL-5 melanoma; 100% in the experiment on UACC-62 melanoma. Further, the growth with LOX IMVI melanoma was 107%; in the experiment with SK-MEL-28 melanoma, 111%.
For `CC(C)=NNc1ccccn1`, the growth was 48.4% in the experiment on DU-145 prostate; 59.2% in the experiment with K-562 leukemia; 48.5% in the experiment on MALME-3M melanoma; 36.4% with MDA-MB-231 breast; 69.8% in the experiment with RXF 393 renal; 43.7% in the experiment with SF-268 CNS. In addition, the growth is 67.6% with SF-295 CNS; 43.5% with SF-539 CNS; 11.9% with UACC-257 melanoma; 35.8% in the experiment on M14 melanoma; 27.9% in the experiment with HCT-15 colon; 27.4% in the experiment on HT29 colon. For the same compound, the growth with SNB-75 CNS was 79.2%; in the experiment with SNB-19 CNS, 62.3%; in the experiment on U251 CNS, 39.6%; in the experiment with PC-3 prostate it was 47.1%; in the experiment with SK-MEL-5 melanoma, 69.7%; in the experiment on UACC-62 melanoma, 56.6%. The growth was 29.7% in the experiment on LOX IMVI melanoma and 57.1% in the experiment with SK-MEL-28 melanoma.

Values taken from PubChem BioAssay (NCI).
